Screening results from PubChem BioAssay.
A selection: hits, their analogues and other compounds. The true share with any hit is near 19%.
Giardia kill – kills Giardia lamblia; activity change, % at 7.66 µM, hits read low; AID 540267; 340,000 tested, 0.15% active; Giardia lamblia trophozoite viability; in the data active = activity change below about -80%; inconclusive = between about -30% and that limit;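 also: parasites exposed to compound for two days anaerobically before the ATP read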
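Trophozoites 100 cells/well + cpd; 48 hrs, 37 deg C, anaerobic. ATPLite 1-Step added, 15-30 min RT, luminescence read (ATP-based viability).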
TDP1 block – blocks human tyrosyl-DNA phosphodiesterase 1; 350,000 tested, 0.28% active; Potency, µM (top dose mostly 130 µM), for inactives: at the top dose activity change, negative = inhibition, usual class: inhibitors; Q9NUW8; AID 485290; recombinant TDP1, AlphaScreen DNA substrate cleavage; also: potency is read from the fitted curve at half-maximal effect; nearly all actives have a fitted effect of over 40% in size
Target sequence (Q9NUW8 whole entry, looked up): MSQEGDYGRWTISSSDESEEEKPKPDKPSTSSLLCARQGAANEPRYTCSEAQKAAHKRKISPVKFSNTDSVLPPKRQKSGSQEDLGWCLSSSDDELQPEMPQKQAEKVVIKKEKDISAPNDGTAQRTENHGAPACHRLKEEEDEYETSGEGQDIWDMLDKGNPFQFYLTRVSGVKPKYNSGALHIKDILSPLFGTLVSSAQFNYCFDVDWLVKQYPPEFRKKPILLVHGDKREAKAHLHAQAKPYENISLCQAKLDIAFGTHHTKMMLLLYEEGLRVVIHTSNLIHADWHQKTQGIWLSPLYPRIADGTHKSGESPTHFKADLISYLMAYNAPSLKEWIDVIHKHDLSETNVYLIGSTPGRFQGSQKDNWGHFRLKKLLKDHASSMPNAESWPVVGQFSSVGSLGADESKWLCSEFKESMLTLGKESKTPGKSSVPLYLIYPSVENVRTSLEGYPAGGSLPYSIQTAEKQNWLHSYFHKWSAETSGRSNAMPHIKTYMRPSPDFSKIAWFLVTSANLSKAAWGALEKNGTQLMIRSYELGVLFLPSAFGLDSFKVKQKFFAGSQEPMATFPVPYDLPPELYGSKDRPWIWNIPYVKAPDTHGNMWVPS
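Compounds were preincubated with Tdp1 (1 nM final) for 15 min at room temperature before substrate (15 nM final) started a 5 min reaction; beads (10 ug/ml final) were then added for 10 min before AlphaScreen detection.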
TDP1 cell noCPT – qHTS for Inhibitors of human tyrosyl-DNA phosphodiesterase 1 (TDP1): qHTS in cells in absence of CPT | DT40 Tdp1-/- hTDP1 cells, no CPT, ATP luminescence, 48 h | Potency, µM (top dose mostly 46.2 µM), inactives show at the highest dose activity change, negative = growth inhibition, hits mostly inhibitors | 420,000 tested, 15% active; also: potency is read from the fitted curve at half-maximal effect; nearly all actives have a fitted effect of over 55% in size
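Chicken DT40 Tdp1-/- cells stably complemented with human TDP1 were seeded at 400 cells/well with DMSO in place of 20 nM camptothecin. After compound pinning, cells grew at least 48 hr at 37 °C; viability read by CellTiter-Glo luminescence.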
TDP1 cell CPT – DT40-hTDP1 cell growth loss with CPT; AID 686979; Potency, µM (series often up to 46.2 µM), for the others: at the highest dose activity change, negative = growth inhibition, actives largely listed as inhibitors; 420,000 tested, 12% active; chicken DT40 Tdp1-/-;hTDP1 cells + 20 nM CPT, ATP luminescence, 48 h; also: potency is read from the fitted curve at half-maximal effect; nearly all actives have a fitted effect of over 55% in size
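Chicken DT40 Tdp1-/- cells stably complemented with human TDP1 were seeded at 400 cells/well in medium containing 20 nM camptothecin, exposed to pin-transferred compounds, and grown at 37 °C for at least 48 hr. Viability was read as ATP luminescence.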
IL1B secr inh – inhibitors of inflammasome signaling (IL-1 beta secretion); AID 743279; 360,000 tested, 4.7% active; THP-1 LPS/ATP IL-1B secretion, AlphaLISA, 16 h; stronger effect = lower value; activity change, % at 57.5 µM; in the data active = activity change below about -50%; inconclusive = mostly about -30% to -49%
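THP-1 cells pretreated 1 hr with compounds (up to 57.5 uM final), then stimulated with LPS (250 ng/mL final) plus ATP (1.25 mM final); secreted IL-1B measured by AlphaLISA after 16 hr, decreased signal indicating inhibition.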
ELG1 DNA repair – blocks ELG1-dependent DNA repair in HEK293T cells | HEK293T ELG1-luciferase reporter, luminescence, 16 h; DNA damage induced by 5-fluorouridine | Potency, µM (top dose mostly 46.1 µM), inactives show at the top dose activity change, negative = inhibition, usual class: inhibitors | 330,000 tested, 2.3% active | AID 504467; also: potency is read from the fitted curve at half-maximal effect; nearly all actives have a fitted effect of over 55% in size
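Reporter activity after DNA damage by 5-fluorouridine is monitored. Compound-treated cells incubate 16 hr at 37 °C, then ONE-Glo is added for 30 min before luminescence reading.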
Starred values were filed as active, the others as inactive; ? = inconclusive; . = no result shown. Unless noted, calls follow the shape of the dose curve; as a rule, active = well fitted curve in the direction sought with a large enough effect; inconclusive = small, poorly fitted or top-dose-only effect, or another doubt; inactive = no such curve, though single readings can be large; an effect the other way counts as inactive or inconclusive. % is scaled to controls: 0 for no effect and ±100 for the full control effect.

SMILES	Giardia kill	TDP1 block	TDP1 cell noCPT	TDP1 cell CPT	IL1B secr inh	ELG1 DNA repair
CCOc1ccc2oc(-c3ccccc3)c(C(=O)N3CCN(C)CC3)c2c1	3	1%	?	23µM*	-11	?
COc1cc(SC)ccc1C(=O)NCc1ccc(C)cc1	9	4%	?	16µM*	-13	?
COc1ccccc1NC(=O)C1CCCN(S(=O)(=O)c2ccc3[nH]c(=O)ccc3c2)C1 (stereo unspecified)	11	.	?	21µM*	25	-2%
CCSc1nc2ccc(OC)cc2cc1C#N	-16	-1%	-11%	9%	-1	?
O=C(OCC#CCSc1nnc(-c2cccc3ccccc23)o1)c1ccc(Cl)c(C(F)(F)F)c1	.	-3%	.	.	.	.
Cc1nc2scc(-c3ccccc3)c2c(=O)n1N	4	2%	-17%	15%	-10	-10%
CCC(C(=O)NCc1ccc(F)cc1)N(Cc1ccco1)C(=O)c1snc(C(N)=O)c1N (stereo unspecified)	-5	2%	-20%	-6%	-1	-5%
CN1/C(=C\C(=O)COC(=O)Cn2nnc(-c3ccccc3)n2)C(C)(C)c2ccccc21	1	-1%	3.7µM*	4.1µM*	8	-3%
NC(=S)NNc1cccc(Cl)c1	-11	5%	15µM*	16µM*	-4	-6%
CN(C)c1ccc(C(C(=O)NCc2ccccc2)N(Cc2cccnc2)C(=O)c2snc(C(N)=O)c2N)cc1 (stereo unspecified)	10	16%	16µM*	21µM*	-19	?
C/C(=N\NC(=O)C(N)=O)c1cccc([N+](=O)[O-])c1	?	-8%	4%	-29%	0	-4%
CCOc1cccc2sc(N(CCN(C)C)C(=O)CCS(=O)(=O)c3ccccc3)nc12	15	.	-4%	?	-19	.
CCCN(CCC)c1nc(N(CCC)CCC)[nH]c(=O)n1	-4	5%	18µM*	23µM*	13	?
CCN(CCO)c1ccc(N=Nc2cc(C)[nH]n2)cc1	?	.	-16%	-30%	-21	?
Cc1ccc(Cc2c(C3CCCCC3)nc3ccc(C)cn23)cc1	.	.	18µM*	18µM*	-52*	.
COc1ccc(Cl)cc1NC(=O)CN(C)CC(=O)NCc1cccs1	6	1%	?	?	-12	-2%
CCN1c2ccccc2-c2nc(SCC(=O)Nc3ccc(C)c(Cl)c3)ncc2S1(=O)=O	.	0%	?	?	.	.
C=CCSC1=N/C(=C\C=C\c2ccco2)C(=O)S1	-5	2%	18µM*	23µM*	-9	8%
Cc1nn2cc(-c3ccc(OC(C)C)cc3)nc2s1	.	2%	?	-25%	.	.
CCCCCCc1cc2cc(-c3nnc(-c4ccccc4OC)o3)c(=O)oc2cc1O	8	-5%	16µM*	?	1	7.3µM*
CCOC(=O)CNC(=O)CSc1nc(Cc2cccs2)nc2ccccc12	-19	-2%	?	?	-11	-5%
CCN(CC(=O)Nc1ccc(OC)cc1)C(=O)c1ccc2c(c1)NC(=O)CS2	30	-14%	-33%	-12%	33	6%
CCOc1ccc(-c2n[nH]c(C)c2-c2ccccc2OC)c(O)c1	-13	-4%	?	13µM*	-55*	?
COc1ccc(-n2c(C)cc(C(=O)COC(=O)Cc3n[nH]c(=O)c4ccccc34)c2C)cc1	-11	8%	9.2µM*	12µM*	-7	?
COc1ccccc1OCC(=O)Nc1cccc(-c2nnc(-c3ccco3)o2)c1	-25	-3%	21µM*	?	-2	?
SMILES	Giardia kill	TDP1 block	TDP1 cell noCPT	TDP1 cell CPT	IL1B secr inh	ELG1 DNA repair
CCOC(=O)CC(NS(=O)(=O)c1cc(-c2cc(C)no2)ccc1C)c1ccc(C)cc1 (stereo unspecified)	.	0%	8.2µM*	21µM*	.	.
Cc1nc2sc3c(c2c(=O)n1NC(=O)CCBr)CCCC3	8	0%	18µM*	18µM*	-10	16%
O=C(NC1CCCCC1)C(c1ccc(C(F)(F)F)cc1)n1c(=O)c(-c2ccco2)nc2ccccc21 (stereo unspecified)	.	.	?	1.6µM*	-9	.
CCCCCCN1C[C@@H](O)[C@H](n2cc(C3CC3)nn2)C[C@@H]1c1ccccc1	.	.	16µM*	18µM*	-12	.
Cc1ccccc1-c1nccc(-n2ccnc2)n1	.	.	1%	2%	.	.
CCc1ccccc1NC(=O)c1noc(C(C)C)c1[N+](=O)[O-]	-21	-3%	?	15µM*	?	17%
CCSc1ncc(CO)c(N)n1	-4	4%	12%	13%	24	?
CCOC(=O)c1c(C)[nH]c(CCC(=O)NCc2ccccc2Cl)c1C	.	5%	21µM*	?	.	.
O=C(NCC(c1ccco1)N1CCCCC1)c1ccc(COc2ccc(Cl)cc2)cc1 (stereo unspecified)	-1	.	13µM*	21µM*	-75*	.
Cc1c(P(=S)(c2ccccc2)c2ccccc2)c2ccccc2n1C(=O)NCc1ccc(F)cc1	.	0%	.	.	.	.
COc1ccc(CNC(=O)c2ccc(Cn3nc(C)cc3C)o2)cc1	-11	2%	11%	-21%	-25	-8%
Cc1c([N+](=O)[O-])cc(C(=O)Nc2ccc(NC(=O)c3ccco3)cc2)cc1[N+](=O)[O-]	-15	8%	-2%	5%	-24	6%
CC1CCN(CC(=O)Nc2ccc(S(=O)(=O)N3CCCC(C)C3)cc2)CC1 (stereo unspecified)	13	.	-12%	?	-51*	?
CC1(C)Cc2c(sc3[nH]c(=S)n(Cc4ccco4)c(=O)c23)CO1	0	.	?	21µM*	?	0%
COc1ccc(NC(=O)c2cc3ccccc3o2)cc1OC	-8	4%	-18%	-12%	-16	?
CCCS(=O)(=O)NC(=O)C1(C)CCN(C(=O)CSc2ccccc2)C1 (stereo unspecified)	.	.	3%	-7%	15	.
CCOc1ccc(CCN2CN(CC)CNC2=S)cc1OCC	16	0%	21µM*	-18%	14	16%
